Compound activity as filed in PubChem BioAssay.
TLR4 MyD88 comp – inhibitors of TLR4-MyD88 association in cells, primary screen, cell-based, HeLa CL3-4, BLA complementation, FRET ratio. HeLa CL3-4 TLR4/MyD88 BLA complementation. Toll-like receptor 4 (Homo sapiens) + Myeloid differentiation primary response protein …. inhibition, % at 8.4 µM. hit rate 0.18% among 200,000; in the data active = inhibition above about 25%;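 note: 0% = vehicle and 100% = reference inhibitor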
NOD2-RIPK2 inh – NOD2-RIPK2 binding disruptors in cells, primary screen, fluorescence, CHO cells, BLA complementation; Receptor-interacting serine/threonine-protein kinase 2 (Homo sapiens), O43353; CCF4 ratio; inhibition, % at 4.98 µM; hit rate 0.38% among 360,000; in the data active = inhibition above about 21%;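 note: 0% = vehicle only and 100% = reference blocker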
TLR9-MyD88 block – inhibitors of TLR9-MyD88 association in cells, primary screen, cell-based, CHO, BLA complementation, fluorescence; inhibition, % at 4.98 µM; AID 504734, 2011; hit rate 0.21% among 340,000; CCF4 FRET ratio; Toll-like receptor 9 (Homo sapiens) + Myeloid differentiation primary response protein …;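 active = inhibition above the mean over all tested compounds plus 3 SD, cut at about 21% in these data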;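 note: 0% = DMSO only wells and 100% = clavulanate BLA inhibitor control wells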
HTR2A ag – mouse Htr2a agonists via beta-arrestin recruitment, primary screen, cell-based, luminescence; activation, % at 7.6 µM; hit rate 0.66% among 360,000; CHO-K1 mHTR2A beta-arrestin complementation; percent of 30 µM serotonin response;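 active = activation above a run cutoff, the mean activation of all tested compounds plus 3 SD, cut at about 14% in these data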;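 note: 0% = plate median of compound wells and 100% = 30 µM serotonin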
ABHD5-PLIN5 inh – ABHD5-PLIN5 interaction inhibitors, primary screen, cell lysate, split luciferase complementation, luminescence. Perilipin-5 (Homo sapiens) + 1-acylglycerol-3-phosphate O-acyltransferase ABHD5 (Homo …. Split G. princeps luciferase complementation, 4 h. inhibition, % at 4 µM. hit rate 0.78% among 360,000;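 active = inhibition above the mean inhibition across every tested compound plus 3 SD, cut at about 22% in these data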;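 note: 0% = DMSO only wells and the 100% control is not disclosed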
Target sequence (Q00G26 whole entry, looked up): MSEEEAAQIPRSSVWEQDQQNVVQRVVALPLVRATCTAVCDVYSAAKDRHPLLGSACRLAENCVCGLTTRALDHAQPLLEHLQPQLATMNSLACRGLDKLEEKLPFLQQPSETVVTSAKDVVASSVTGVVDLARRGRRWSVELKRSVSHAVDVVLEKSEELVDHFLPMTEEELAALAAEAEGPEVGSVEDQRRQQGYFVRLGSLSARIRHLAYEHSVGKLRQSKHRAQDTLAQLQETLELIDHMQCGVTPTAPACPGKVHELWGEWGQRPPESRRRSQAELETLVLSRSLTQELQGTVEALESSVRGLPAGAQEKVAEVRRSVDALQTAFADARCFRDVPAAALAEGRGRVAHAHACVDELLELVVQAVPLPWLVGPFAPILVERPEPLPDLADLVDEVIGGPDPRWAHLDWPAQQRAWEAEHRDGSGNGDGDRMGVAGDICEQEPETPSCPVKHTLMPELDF
Target sequence (Q8WTS1 whole entry, looked up): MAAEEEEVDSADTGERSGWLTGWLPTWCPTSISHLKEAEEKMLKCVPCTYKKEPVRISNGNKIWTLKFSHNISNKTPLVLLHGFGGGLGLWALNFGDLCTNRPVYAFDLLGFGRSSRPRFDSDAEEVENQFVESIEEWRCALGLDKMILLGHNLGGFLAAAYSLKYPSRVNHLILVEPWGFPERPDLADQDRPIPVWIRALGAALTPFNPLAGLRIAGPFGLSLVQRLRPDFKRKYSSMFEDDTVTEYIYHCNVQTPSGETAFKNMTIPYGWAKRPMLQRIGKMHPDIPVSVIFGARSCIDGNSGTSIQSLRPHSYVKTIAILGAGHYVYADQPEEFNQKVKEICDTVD
CRFR2-BP antag – antagonists of CRF-BP/CRF-R2 complex, primary screen, cell-based, HEK293, calcium dye fluorescence, uHTS. hit rate 0.59% among 350,000. inhibition, % at 11.8 µM. CRF-induced calcium fluorescence;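 active = inhibition of the ligand-induced calcium signal above about 50% at the single tested concentration, limit read from the data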
TLR9-MyD88 cf – TLR9-MyD88 association inhibitors, retest, confirmation, cell-based, CHO, BLA complementation, fluorescence, triplicate. CCF4 FRET ratio. shares compounds with TLR9-MyD88 block. hit rate 51% among 680. inhibition, % at 4.98 µM. AID 540250, 2011;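 active = mean inhibition across three repeats above about 21% taken from the earlier screen, limit read from the data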;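 note: blue over green emission ratio reports constitutive TLR9 MyD88 association via BLA complementation; 0% = DMSO vehicle wells and 100% = clavulanate BLA inhibitor wells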
BLA counter – beta-lactamase reporter inhibitors in CHO cells, artefact control for TLR9-MyD88 binding inhibitor project, cell-based, fluorescence. inhibition, % at 4.98 µM. hit rate 7% among 680. shares compounds with TLR9-MyD88 block. AID 540251, 2011. CHO-BLA cells, CCF4 FRET ratio, BLA reporter;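 active = mean inhibition above a 50% cutoff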;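 note: counterscreen of TLR9-MyD88 hits on CMV-driven BLA in CHO-K1 cells; 0% = DMSO alone and 100% = clavulanate blocking BLA; higher means less blue over green ratio so more BLA blockade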
TLR9 CHO tox – CHO cell viability loss – luminescence, single concentration, cytotoxicity control for TLR9-MyD88 binding inhibitor project; shares compounds with TLR9-MyD88 block; TLR9-MyD88 CHO cells cytotoxicity; inhibition, % at 4.98 µM; hit rate 39% among 680; AID 588336, 2011; in the data active = inhibition above about 11%
Numbers without * were called inactive; . = not tested or not shown. The list is not random: actives were taken first. Their share in the collection is about 2.4%.

SMILES	TLR4 MyD88 comp	NOD2-RIPK2 inh	TLR9-MyD88 block	HTR2A ag	ABHD5-PLIN5 inh	CRFR2-BP antag	TLR9-MyD88 cf	BLA counter	TLR9 CHO tox
CCCCC1CC2=C(C(=O)OC(C)(C)O2)C(c2ccc(Cl)cc2)O1 (stereo not drawn)	.	3.2	.	-1.8	-4.9	.	.	.	.
O=C(OCn1ncc(Cl)c(Cl)c1=O)c1ccccc1Cl	16.1	53.5*	31.4*	13.4	7.5	-28.1	27.8*	22.8	98.6*
O=C(N/N=C\c1c[nH]c2ccccc12)c1ccc(O)cc1	.	2.9	21.1*	-3.7	-1.5	2.2	-0.5	-0.1	1.5
Cc1cccc(NC(=O)c2cc(-c3cc(Cl)ccc3O)n[nH]2)c1	.	-39.7	22.8*	0.0	-14.8	5.6	-5.5	-2.0	-10.0
CC(C)(C)c1ccc(C2=CC(c3ccccc3F)n3ncnc3N2)cc1 (stereo not drawn)	.	15.4	22.2*	4.7	-12.6	-4.3	-4.2	-7.7	4.5
CCCCC(=O)N(C)c1c(CC)nc2c(OCc3ccccc3C)cccn12	.	1.1	.	-4.5	-0.1	.	.	.	.
COc1cc(/C=C/C(=O)c2ccc3c(c2)OCO3)cc(Cl)c1O	.	11.1	21.9*	-7.6	0.5	-121.8	15.8	19.6	3.2
COc1ccccc1NC(=O)N(C)C[C@@H]1OCc2cn(nn2)CCCC(=O)N([C@H](C)CO)C[C@H]1C	.	3.6	0.7	-2.6	1.6	-5.5	.	.	.
Cc1cc(C)c2nc(NNC(=O)c3cc(-c4cccs4)nc4ccccc34)sc2c1	6.8	14.9	24.5*	1.5	5.7	6.5	1.0	4.2	-2.4
Cc1nc(N2CCN(C)CC2)c2sc(=S)n(-c3ccccc3)c2n1	-13.9	4.1	3.9	4.9	4.2	-4.1	.	.	.
CCc1ccc(OCC(=O)N/N=C(\C)c2ccc(OC(F)F)cc2)cc1	7.1	-7.5	21.2*	3.2	0.9	-26.4	0.9	3.8	3.9
Cc1ccc2nc(SCCC#N)nc(C)c2c1	-4.4	-7.7	6.5	0.8	-0.9	6.4	.	.	.
CC(=O)Nc1cc(-c2ccc(C(=O)N3CCOCC3)cc2)cn2c(-c3ccc(C(C)=O)cc3)cnc12	.	4.9	.	7.4	10.2	.	.	.	.
CC1(C)OC(=O)C2=C(C[C@@H](C3CCCCC3)O[C@@H]2c2ccc(F)cc2)O1	.	-6.4	.	0.8	-4.0	.	.	.	.
COC(=O)CN1C(=O)C(O)(CC(=O)c2ccccc2)c2ccccc21 (stereo not drawn)	1.9	-3.7	-4.2	0.5	1.4	-2.9	.	.	.
CCOC(=O)C1(C)CCN1C(=O)c1cccc(Cl)c1 (stereo not drawn)	.	0.6	.	-3.8	-7.5	.	.	.	.
COc1ccccc1CNC(=O)Nc1nnc([C@H]2C[C@H](O)[C@@H](CO)O2)s1	.	-1.2	.	-2.8	-1.6	.	.	.	.
CNc1cc(-c2cc(OC)ccc2OC)ncn1	.	8.9	.	-5.0	-1.4	.	.	.	.
Cc1ccc(N2C(=O)Cc3ccccc3C2=O)cc1	.	-4.3	22.2*	0.6	2.4	1.9	41.6*	40.5	-0.2
COc1ccc(CNC(=O)c2cc(-c3ccc(OC)c(OC)c3)on2)cc1	-5.4	-3.6	22.7*	1.3	-6.1	2.3	1.2	0.3	-4.3
N#Cc1ccc(-c2ccco2)nc1SCC(=O)c1ccc(Cl)cc1	29.6*	14.9	28.2*	2.1	6.8	-13.6	25.3*	25.2	8.2
